Assay outcomes deposited in PubChem BioAssay by National Center for Advancing Translational Sciences (NCATS).
Most compounds without a hit are left out; they make up all but 19% or so of the library.
MCF10A rerep = induces DNA re-replication in MCF 10a normal breast cells | MCF 10A DNA re-replication, Hoechst nuclear intensity, 48 h | Potency, µM (doses to about 46.1 µM), usual class: activators | 350,000 compounds, 2.9% hits | AID 624296; further: nearly all actives have a fitted effect of over 50% in size
BCR signal inh = blocks chronic active B-cell receptor signaling; 340,000 compounds, 0.05% hits; ABC-DLBCL IkBa-CBG/CBR reporter, luminescence ratio, 4 h; Potency, µM (top dose mostly 46.1 µM), actives largely listed as inhibitors; active means well fitted inhibition curve with a large enough effect in the signal ratio, with a control signal flat, not every such curve was filed as active; inconclusive means small, poorly fitted or top-dose-only effect, or effect the other way, or a change in a side signal; the % refers to the signal ratio
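TMD8 ABC-DLBCL cells carrying doxycycline-inducible green luciferase fused to IkappaBalpha plus unfused red luciferase were exposed to compounds (up to 46 uM) for 4 hrs at 37C. Activity came from the overlap-corrected green/red luminescence ratio.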
SW480 rereplic = inducers of DNA re-replication in SW480 colon cancer cells | AID 624297 | Potency, µM (top dose mostly 46.1 µM), actives largely listed as activators | SW480 DNA re-replication, Hoechst DNA content imaging, 48 h | 340,000 compounds, 1.8% hits; further: nearly all actives have a fitted effect of over 55% in size
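DNA re-replication was detected as more nuclei of elevated Hoechst intensity after 48 hr exposure to compound (23 nL pinned per well of 250 cells).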
IL-1B inflam inh = inflammasome signaling inhibition, IL-1 beta readout. THP-1 LPS/ATP IL-1B secretion, AlphaLISA, 16 h; active compounds read low. activity change, % at 57.5 µM. 360,000 compounds, 4.7% hits. AID 743279; in the data active means activity change below about -50%; inconclusive means mostly about -30% to -49%
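Secreted IL-1B measured by AlphaLISA bead assay after 16 h compound exposure of THP-1 cells; compounds (final up to 57.5 uM) added 1 h before LPS (250 ng/mL) and ATP (1.25 mM) stimulation; lower signal means less secretion.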
TDP1 cell CPT = DT40-hTDP1 cell growth loss with CPT; chicken DT40 Tdp1-/-;hTDP1 cells + 20 nM CPT, ATP luminescence, 48 h; Potency, µM (highest dose often 46.2 µM), most hits filed as inhibitors; AID 686979; 420,000 compounds, 12% hits; further: nearly all actives have a fitted effect of over 55% in size
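Cell growth measured by CellTiter-Glo luminescence after a minimum 48 h, 37 C compound exposure with 20 nM CPT in Tdp1-knockout DT40 cells stably expressing hTDP1, seeded 400/well; qHTS titration format.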
TDP1 cell noCPT = qHTS for Inhibitors of human tyrosyl-DNA phosphodiesterase 1 (TDP1): qHTS in cells in absence of CPT | DT40 Tdp1-/- hTDP1 cells, no CPT, ATP luminescence, 48 h | Potency, µM (doses to about 46.2 µM), hits mostly inhibitors | 420,000 compounds, 15% hits | AID 686978, 2013; further: nearly all actives have a fitted effect of over 55% in size
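Compound effects on proliferation are scored in DT40 Tdp1-/-;hTDP1 cells in the absence of CPT. ATP levels (CellTiter-Glo luminescence) are recorded after a ≥48 hr, 37 °C incubation.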
Numbers stand for hits; ! = not active in a repeat; [ ] = dose if it differs, or a comment. Unless noted, the call rests on the fitted dose curve; in most records, active means well fitted curve in the direction sought with a large enough effect; inconclusive means small, poorly fitted or top-dose-only effect, or another doubt; inactive means no such curve, though single readings can be large; an effect the other way counts as inactive or inconclusive.

O=C1CC(SCCO)C(=O)N1c1ccccc1 (stereo not given) was read as MCF10A rerep inactive, BCR signal inh inactive, SW480 rereplic inactive, IL-1B inflam inh inactive, TDP1 cell CPT inactive and TDP1 cell noCPT inactive.
For COCCNc1ncnc2c1ncn2[C@H]1CN(Cc2ccccc2)C[C@@H](CO)O1 the results were IL-1B inflam inh inactive, TDP1 cell CPT inactive and TDP1 cell noCPT inactive.
Screening CS(=O)(=O)Nc1cccc(C2=NN(C(=O)c3ccco3)C(c3ccco3)C2)c1 (stereo not given) returned MCF10A rerep inconclusive, BCR signal inh inactive, SW480 rereplic inconclusive, IL-1B inflam inh inactive, TDP1 cell CPT 16.4µM and TDP1 cell noCPT inconclusive.
`CCC1CCCCN1CCNC(=O)CCS(=O)(=O)c1ccc(Br)cc1` (stereo not given) gave MCF10A rerep inconclusive, BCR signal inh inactive, SW480 rereplic inactive, IL-1B inflam inh inactive, TDP1 cell CPT inactive and TDP1 cell noCPT inactive.
Screening COc1cc(C(=O)N2CCCN(C)CC2)cc(OC)c1C returned MCF10A rerep inconclusive, BCR signal inh inactive, SW480 rereplic inactive, IL-1B inflam inh inactive, TDP1 cell CPT inactive and TDP1 cell noCPT inactive.
Screening COc1cc(C#Cc2ccc3cc(CCO)oc(=O)c3c2)cc(OC)c1 returned MCF10A rerep inactive, BCR signal inh inconclusive, SW480 rereplic inactive, IL-1B inflam inh inactive, TDP1 cell CPT inconclusive and TDP1 cell noCPT 18µM.
For O=C(c1ccc(S(=O)(=O)Cc2ccccc2Cl)c([N+](=O)[O-])c1)N1CCN(c2ccccn2)CC1 the results were MCF10A rerep inconclusive, BCR signal inh inconclusive, SW480 rereplic inconclusive, IL-1B inflam inh -103, TDP1 cell CPT 3.7µM and TDP1 cell noCPT 7.3µM.
For O=C(N/N=C/c1cccc(O)c1)c1ccc(NC(=O)c2cccc([N+](=O)[O-])c2)cc1 the results were MCF10A rerep inactive, BCR signal inh inconclusive, SW480 rereplic inactive, IL-1B inflam inh inactive, TDP1 cell CPT inconclusive and TDP1 cell noCPT 18µM.
`COc1ccc(CCNC(=O)COc2coc(CN3c4ccccc4CC3C)cc2=O)cc1OC` (stereo not given) gave MCF10A rerep inactive, BCR signal inh inactive, SW480 rereplic inactive, IL-1B inflam inh inactive, TDP1 cell CPT inconclusive and TDP1 cell noCPT 16.4µM.
For COc1ccc(OC)c2[nH]c(=O)c(CCNC(=O)c3cc4ccccc4o3)cc12 the results were MCF10A rerep inactive, BCR signal inh inactive, SW480 rereplic inactive, IL-1B inflam inh inactive, TDP1 cell CPT 15µM and TDP1 cell noCPT inconclusive.
`O=C(C1=C[C@H](c2ccc3c(c2)OCO3)C[C@H](OCCCCO)O1)N1CCN(Cc2ccccc2)CC1` gave MCF10A rerep inactive, BCR signal inh inactive, SW480 rereplic inactive, IL-1B inflam inh inactive, TDP1 cell CPT inconclusive and TDP1 cell noCPT inconclusive.
`CC1(C)CO[C@@H](CC(=O)O)CN1` gave MCF10A rerep inactive, SW480 rereplic inactive, TDP1 cell CPT inactive and TDP1 cell noCPT inactive.
For O=C1c2ccc(Cl)cc2S(=O)(=O)c2cccc(C(=O)N3CCC(Cc4ccccc4)CC3)c21 the results were MCF10A rerep inconclusive, BCR signal inh inactive, SW480 rereplic inconclusive, IL-1B inflam inh -99, TDP1 cell CPT inconclusive and TDP1 cell noCPT 23µM.
CN(C)C(=O)c1ccc(-c2cncnc2N(C)Cc2ccco2)cc1 was read as TDP1 cell CPT inactive and TDP1 cell noCPT inactive.
`CC1CCCN(CCCNC(=O)c2ccc3c(c2)N(Cc2ccc(F)cc2)C(=O)c2ccccc2S3=O)C1` (stereo not given) gave MCF10A rerep inactive, BCR signal inh inconclusive, SW480 rereplic 21µM, IL-1B inflam inh -58, TDP1 cell CPT 16µM and TDP1 cell noCPT inconclusive.
For COC(=O)CN(C)C(=O)c1ccc2nc(Cc3cccc(Cl)c3)oc2c1 the results were MCF10A rerep inactive, BCR signal inh inactive, SW480 rereplic inconclusive, IL-1B inflam inh inactive, TDP1 cell CPT inactive and TDP1 cell noCPT inactive.
Screening COc1ccc(N(CC(=O)NCCC2=CCCCC2)S(C)(=O)=O)cc1 returned MCF10A rerep inactive, BCR signal inh inactive, SW480 rereplic inactive, IL-1B inflam inh inactive, TDP1 cell CPT inactive and TDP1 cell noCPT inactive.
Screening COc1ccc(C(=O)NCCCn2ccnc2)cc1 returned MCF10A rerep inactive, BCR signal inh inactive, SW480 rereplic inactive, IL-1B inflam inh inactive, TDP1 cell CPT inactive and TDP1 cell noCPT inactive.
Screening O=C(Nc1ccc2c(c1)OCO2)[C@@H]1[C@@H]2C(=O)N(C3CCCCC3)C(=O)[C@@H]2C2c3ccccc3C=CN21 (stereo not given in full) returned BCR signal inh inactive.
O=C(NCC(=O)N1CCCCCCC1)c1ccc(Cl)c(Cl)c1 was read as IL-1B inflam inh inactive, TDP1 cell CPT inactive and TDP1 cell noCPT inconclusive.
`Cc1ccc(NS(=O)(=O)c2ccc3c(c2)CC(C)N3C(=O)C2CCC2)cc1Cl` (stereo not given) gave TDP1 cell CPT 16.4µM and TDP1 cell noCPT 10.3µM.
For COc1ccc(-c2csc(NC(=O)CS(=O)(=O)c3ccc(F)cc3)n2)cc1OC the results were MCF10A rerep inactive, BCR signal inh inactive, SW480 rereplic inactive, IL-1B inflam inh inconclusive, TDP1 cell CPT inconclusive and TDP1 cell noCPT inconclusive.
O=C(CC1SC(=Nc2ccccc2)N(CCCO)C1=O)Nc1ccc(Cl)cc1 (stereo not given) was read as MCF10A rerep inactive, BCR signal inh inactive, SW480 rereplic inactive, IL-1B inflam inh inconclusive, TDP1 cell CPT inactive and TDP1 cell noCPT inactive.
N#Cc1ccc(-c2ccccc2)nc1SCC(=O)c1cccc(Cl)c1 was read as MCF10A rerep 14µM, BCR signal inh inactive, SW480 rereplic inactive, IL-1B inflam inh inactive, TDP1 cell CPT inconclusive and TDP1 cell noCPT inconclusive.
Screening COc1ccccc1CNC(=O)C[C@H]1CC[C@@H]2[C@H](COC[C@H](O)CN2Cc2ccc3c(c2)OCO3)O1 returned IL-1B inflam inh inactive, TDP1 cell CPT inconclusive and TDP1 cell noCPT inconclusive.
`O=C(Cc1ccc(Cl)cc1)NCCc1c[nH]c2ccccc12` gave MCF10A rerep inactive, SW480 rereplic inactive, IL-1B inflam inh inactive, TDP1 cell CPT 18µM and TDP1 cell noCPT inconclusive.
Clc1ccc(CCNc2ncnc3nc[nH]c23)cc1 was read as MCF10A rerep inactive, BCR signal inh inconclusive, SW480 rereplic inactive, IL-1B inflam inh inactive, TDP1 cell CPT 11.6µM and TDP1 cell noCPT 7.31µM.
`CNc1cc(-c2ccc(CC#N)cc2)ncn1` gave IL-1B inflam inh inactive, TDP1 cell CPT inactive and TDP1 cell noCPT inactive.
